Laboratory results taken from PubChem BioAssay AID588832 (Broad Institute, 2011).
Screen size: about 8,000 compounds; fewer than 10 were called active. These entries were drawn from the full list. Values without a mark were called inactive. The rule behind the calls is not given here.

test system: hedgehog, isoform A (Drosophila melanogaster); assay: Hh protein inhibition, biochemical readout – plate reader, single concentration, primary screen (AID 588832); details: Biochemical plate reader assay, at 30.3 µM, stronger effect = higher value;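 note: 0% = neutral control wells and 100% = positive control wells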

| Compound | inhibition |
| --- | --- |
| Nc1nc2n(n1)C(c1cccc(Br)c1)CC(c1ccc(F)cc1)N2 (centres undefined) | 23.4% |
| C=CC[C@]12C[C@@H](OC)C(=O)C=C1O[C@@H](c1ccc(OC)c(OC)c1)[C@H]2C | 8.62% |
| CC(=O)Nc1cccc(NS(=O)(=O)c2cn(C)c(=O)n(C)c2=O)c1 | 3.85% |
| Cc1ccc(Cl)cc1N1CCN(C(=O)C2CCN(c3nnc(-n4cccc4)s3)CC2)CC1 | 15.4% |
| COc1ccc(Cl)cc1N1C(=O)C2CCCN2C1c1ccc(F)c(F)c1 (centres undefined) | 14.9% |
| Cc1cccc(NC(=O)CSc2nc3ccccc3nc2N2CC(C)OC(C)C2)c1 (centres undefined) | 3.85% |
| CCc1nn(CC(=O)N2CCN(C)CC2)c(=O)c2cccn12 | 5.06% |
| NC(=O)c1c(NC(=O)c2c(F)cccc2F)sc2c1CCN(Cc1ccccc1)C2 | 0% |
| Cc1cc(C)n2c(SCC(=O)Nc3ccccc3)nnc2n1 | -12.9% |
| Cc1ccccc1C(=O)Nc1nnc(S(=O)(=O)N2CCCCC2)s1 | 3.67% |
| CCc1ccccc1NC(=O)c1cc(S(=O)(=O)N2CCc3ccccc32)cn1C | 5.06% |
| O=C(NCCN1CCCC1)c1ccc2c(c1)N(Cc1ccc(F)cc1)C(=O)c1ccccc1S2=O (centres undefined) | 0.909% |
| CCc1ccc(NC(=O)CSc2nnc(Cn3c(=O)sc4ccccc43)n2C)cc1 | 16.7% |
| CCCCOC(=O)c1cc(=O)[nH]c(=O)[nH]1 | 5.12% |
| Cc1cc2cc(CNS(=O)(=O)c3ccccc3)ccc2n1C | 7.14% |
| Cc1c(C)c2c(OCC(=O)N[C@@H](Cc3ccccc3)C(=O)O)cc3c(c2oc1=O)CCC(C)(C)O3 | -1.79% |
| COc1ccc(NC(=O)NCCCN2CCN(c3cc(C)ccc3C)CC2)cc1 | 3.64% |
| CC1Cc2nc(SCC(=O)N3CCCc4ccccc43)n(C)c(=O)c2S1 (centres undefined) | 0% |
| c1ccc(Nc2nc3ccccc3n3nnnc23)cc1 | 1.79% |
| CCCNC(=O)CS(=O)(=O)Cc1nc(-c2ccccc2C)oc1C | 24.1% |

| Compound | inhibition |
| --- | --- |
| Cc1cc(C)n2nc(S(=O)(=O)N(C)c3ccccc3)nc2n1 | 6.52% |
| O=C(NCCCN1CCOCC1)c1ccccc1N1C(=O)[C@@H]2Cc3c([nH]c4ccccc34)C(c3cccc(Cl)c3)N2C1=O (some centres undefined) | 0% |
| COc1cccc(C2c3[nH]c4ccccc4c3C[C@H]3C(=O)N(c4ccccc4C(=O)N4CCCC4C(=O)O)C(=O)N23)c1 (some centres undefined) | -3.51% |
| COc1ccc(N2CCN(C(=O)c3ccc(CS(=O)(=O)c4ccccc4C)o3)CC2)cc1 | 7.34% |
| CC(C)(C)C(=O)NCCc1nc2ccccc2n1CC(=O)c1ccc(Cl)cc1 | 0% |
| CCCCNC(=S)NCc1ccc2[nH]c(C)cc2c1 | -0.909% |
| COc1ccc(S(=O)(=O)Cc2ccc(C(=O)NC3CCCC3)o2)cc1 | 8.33% |
| CCOC(=O)N1CCc2c(sc(NC(=O)c3ccc(S(=O)(=O)N4CCCC4)cc3)c2C#N)C1 | 0% |
| CCOc1ccc(-c2nc(CS(=O)(=O)CC(=O)NCc3ccc(F)cc3)c(C)o2)cc1 | 3.57% |
| Cc1csc2ncc(C(=O)NC(C)c3ccccc3)c(=O)n12 (centres undefined) | 7.24% |
| CCOC(=O)N1CCN(c2cc(=O)n(-c3ccc(Br)cc3)c(=O)[nH]2)CC1 | 6.78% |
| O=C1C=C(O)c2cccc(O)c2C1=O | 9.84% |
| CC(CCc1ccccc1)NC(=O)C1CCN(C(=O)c2sccc2-n2cccc2)CC1 (centres undefined) | 3.57% |
| O=C(NCc1cn2ccsc2n1)c1c(F)cccc1Cl | 5.46% |
| Cc1cnc(NC(=O)CSc2nnc(COc3c(C)cccc3C)o2)s1 | 10% |
| O=C(Cn1cnc2c(nnn2Cc2ccccc2)c1=O)NCc1ccco1 | 2.73% |
| COC(=O)CN1C(=O)COc2ccc(Cl)cc21 | 16.7% |
| O=c1cc(-c2ccc(O)cc2)oc2c(O)c(O)c(O)c(O)c12 | 89.5% (active) |
| Cc1ccc(-c2nc3cccnc3s2)cc1NS(=O)(=O)c1ccc2c(c1)CCCC2 | 6.78% |
